Source: PubChem (The Scripps Research Institute Molecular Screening Center)
PP5 inh = PP5 phosphatase inhibitors, primary screen, biochemical, fluorescence; Serine/threonine-protein phosphatase 5 (Homo sapiens), P53041; purified PP5c, OMFP substrate fluorescence; inhibition, % at 6.7 µM; 320,000 compounds, 0.18% hits; AID 1987, 2009;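 active means inhibition above the campaign's mean inhibition across all tested compounds plus 3 SD, cut at about 9.5% in these data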;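 further: 0% = DMSO only and 100% = 100 µM cantharidin control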
PAFAH1B3 inh = PAFAH1B3 enzyme inhibitors, primary screen, biochemical, fluorescence polarization, human; Platelet-activating factor acetylhydrolase IB subunit alpha1 (Homo sapiens), Q15102; 340,000 compounds, 0.28% hits; recombinant PAFAH1B3, FP-rhodamine probe; inhibition, % at 3.39 µM;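 active means inhibition above the screen-wide average of all tested compounds plus 3 SD, cut at about 25% in these data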;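 further: 0% = enzyme with DMSO only and 100% = wells lacking PAFAH1B3 protein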
Fh CTSL1 inh = Fasciola hepatica cathepsin L1 inhibitors, primary screen, counter-screen for PFM18AAP inhibitor project, biochemical, QFRET, fluorogenic peptide substrate; inhibition, % at 5.96 µM; recombinant F. hepatica cathepsin L1, Z-Leu-Arg-MCA fluorescence; 300,000 compounds, 0.49% hits;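 active means inhibition above the mean of all tested compounds plus 3 SD, set per screening campaign, cut at about 17% in these data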;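 further: 0% = plate median of test compound wells and 100% = 1 µM Z-Phe-Ala-diazomethylketone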
pPAFAH FP inh = pPAFAH enzyme inhibitors, primary screen, biochemical, fluorescence polarization, human; Platelet-activating factor acetylhydrolase (Homo sapiens), Q13093; recombinant pPAFAH, FP-rhodamine probe fluorescence polarization; inhibition, % at 3.39 µM; 330,000 compounds, 1.5% hits; AID 463082, 2010;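 active means inhibition above the mean inhibition across the screen plus 3 SD, cut at about 25% in these data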;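 further: inhibitors block binding of the rhodamine activity-based probe so polarization drops; 0% = enzyme with DMSO and 100% = wells lacking pPAFAH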
Target sequence (Q13093 whole entry, looked up): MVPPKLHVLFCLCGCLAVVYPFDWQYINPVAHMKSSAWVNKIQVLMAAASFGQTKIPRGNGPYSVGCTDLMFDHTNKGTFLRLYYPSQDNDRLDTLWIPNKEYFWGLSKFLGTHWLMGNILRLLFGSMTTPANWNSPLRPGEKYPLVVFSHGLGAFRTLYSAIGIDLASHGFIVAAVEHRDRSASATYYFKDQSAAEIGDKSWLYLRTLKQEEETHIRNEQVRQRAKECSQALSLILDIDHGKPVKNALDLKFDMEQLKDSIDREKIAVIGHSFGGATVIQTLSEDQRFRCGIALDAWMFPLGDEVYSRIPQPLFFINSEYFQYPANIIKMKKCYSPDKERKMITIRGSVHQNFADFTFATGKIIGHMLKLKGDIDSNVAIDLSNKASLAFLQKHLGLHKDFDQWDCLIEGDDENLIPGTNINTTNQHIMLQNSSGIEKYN
PAFAH2 FP inh = PAFAH2 enzyme inhibitors, primary screen, biochemical, fluorescence polarization, human | Platelet-activating factor acetylhydrolase 2, cytoplasmic (Homo sapiens), Q99487 | recombinant PAFAH2, FP-rhodamine activity probe | inhibition, % at 3.39 µM | 340,000 compounds, 0.99% hits | AID 492956, 2010;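 active means inhibition above the mean over all tested compounds plus 3 SD, cut at about 30% in these data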;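 further: inhibitors block probe labeling of enzyme so polarization drops; 0% = enzyme with DMSO and 100% = wells lacking PAFAH2 protein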
PAFAH1B2 inh = PAFAH1B2 enzyme inhibitors, primary screen, biochemical, fluorescence polarization, human | AID 492953, 2010 | recombinant PAFAH1B2, FP-rhodamine activity probe | inhibition, % at 3.39 µM | Platelet-activating factor acetylhydrolase IB subunit alpha2 (Homo sapiens), P68402 | 340,000 compounds, 1.2% hits;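 active means inhibition above the mean of all tested compounds plus 3 SD, cut at about 24% in these data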;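 further: 0% = enzyme with DMSO and 100% = wells lacking PAFAH1B2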
PAFAH1B3 confirm = PAFAH1B3 enzyme inhibitors, confirmation, biochemical, fluorescence polarization, human | shares compounds with PAFAH1B3 inh | recombinant PAFAH1B3, FP-Rh activity-based probe | inhibition, % at 3.39 µM | 390 compounds, 30% hits | AID 493032, 2011;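 active means average inhibition over triplicate runs above the hit cutoff set in the earlier primary screen, cut at about 25% in these data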;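 further: 0% = enzyme with DMSO and 100% = wells lacking PAFAH1B3 protein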
Active calls of the source: *; nt = no result shown; ! = not active in a repeat. The list is not random: actives were taken first. Their share in the collection is about 3%.

SMILES	PP5 inh	PAFAH1B3 inh	Fh CTSL1 inh	pPAFAH FP inh	PAFAH2 FP inh	PAFAH1B2 inh	PAFAH1B3 confirm
C#CCN(C(=O)c1ccc(OC2CCN(Cc3ccccn3)CC2)cc1)C1CCCCC1	-1	4	0	8	-4	1	nt
O=C(O)CCN1C(=O)/C(=C\c2cccc(OCC(=O)Nc3ccc(Cl)cc3)c2)SC1=S	5	0	4	24	5	8	nt
CCCCCN(C(=O)CCC(=O)OCCOc1cccc(C)c1)c1c(N)n(CCCC)c(=O)[nH]c1=O	0	-1	2	3	1	2	nt
COC(=O)[C@]1(Cc2ccccc2)N[C@H](CN(C)C(=O)c2ccc(F)cc2)[C@@H]2C(=O)N(C)C(=O)[C@@H]21	nt	10	nt	-3	4	-2	nt
CN(C(=O)c1cccc(NC(=O)Cc2ccc(NC(=O)C3CCN(C(=O)C4CCCCC4)CC3)cc2)c1)C1CC1	nt	-2	nt	nt	-5	-1	nt
CCOc1ccc(NC2=CC(=O)C(=O)c3ccccc32)cc1	nt	49*	nt	nt	14	15	31*
CCC(=O)Oc1ccc(C/C(=N\O)c2ccc(O)cc2O)o1	2	27*	-5	20	18	16	38*
O=C(Nc1cccnc1)c1cccc(S(=O)(=O)N2CCc3ccccc32)c1	0	6	1	2	1	6	nt
CCCC[n+]1ccn(C2=C([O-])c3ccccc3C(=O)/C2=N\S(=O)(=O)c2ccccc2)c1	0	36*	9	-4	10	13	26*
Oc1ccc(Cc2ccccc2Cl)c(O)c1	nt	7	nt	nt	1	6	nt
Cc1ccc(S(=O)(=O)Nc2ccccc2F)cc1C(=O)NNC(=O)c1ccccc1O	0	17	-1	5	10	8	nt
COc1ccc(C(=O)c2c(C(F)(F)F)oc3c2C(=O)c2ccccc2C3=O)cc1	4	27*	28*	9	4	10	25
Cc1cccc(C(=O)Oc2ccc(/C=N/NC(=O)c3cc(O)cc(O)c3)cc2)c1	nt	26*	nt	nt	-17	5	12
CN(C(=O)c1ccc(NC(=O)Cc2cccc(NC(=O)C3CCN(C(=O)C4CCCC4)CC3)c2)cc1)C1CC1	nt	5	nt	nt	9	4	nt
COc1cc2c(cc1OC)CN(CCC(=O)c1ccc(Br)cc1)CC2	-1	33*	4	4	-3	15	28*
O=C(CN1CCCc2ccccc21)N/N=C/c1c(O)ccc2ccccc12	4	31*	1	12	22	13	14
O=C1C=C(Nc2cccnc2)c2ccccc2C1=O	nt	53*	nt	nt	8	8	27*
Nc1c(C(=O)CSc2nc3ccccc3o2)c(=O)[nH]c(=O)n1C1CC1	-3	0	nt	-4	-2	0	nt
CC(=O)N1CCn2c3c(c(=O)c4cc(C)ccc42)CCC31 (configuration not stated)	2	41*	24*	13	-2	10	16
O=C(NCc1cccc(C(F)(F)F)c1)c1ccc2c(c1)OCCO2	1	3	5	3	-10	-1	nt
O=C(COC(=O)c1cc[n+]([O-])cc1)Nc1ccccc1Cl	0	8	-8	3	7	2	nt
Cc1ccc(NC2=C(N3CCCCC3)C(=O)c3ccccc3C2=O)cc1	9	41*	34*	-1	29	12	17
CC12CCC(=O)C=C1CCC1C2C(O)CC2(C)C1CCC2(O)C(=O)COC(=O)COCC(=O)O (configuration not stated)	nt	2	nt	nt	6	4	nt
Cc1cc(N2O[C@H]3C=C[C@@H]2C3)no1	nt	5	nt	3	-1	0	nt
CC(C)Oc1cc(NC(=O)CS(=O)CC(=O)N(C)C)c(Cl)cc1Cl (configuration not stated)	3	2	-4	0	-6	4	nt
SMILES	PP5 inh	PAFAH1B3 inh	Fh CTSL1 inh	pPAFAH FP inh	PAFAH2 FP inh	PAFAH1B2 inh	PAFAH1B3 confirm
CCc1ccc(CN2CCCC(C(=O)Nc3ccc(-c4cscn4)cc3)C2)o1 (configuration not stated)	0	4	-6	-7	-1	3	nt
CNCCCC12CCC(c3ccccc31)c1ccccc12	2	50*!	1	-1	2	-1	7
S=C(Nc1ccc2nsnc2c1)N1CCCCC1	4	51*	0	1	15	12	9
COc1ccc(NC(=O)CCc2nnc3ccc(NCc4ccco4)nn23)cc1OC	-1	3	-3	6	-5	5	nt
COc1ccc(CN(C)CC(=O)Nc2cccc(S(=O)(=O)N3CCCC3)c2)cc1F	nt	5	nt	2	5	2	nt
CCN(c1ccccc1)c1cc2ccccc2c(=O)[nH]1	4	26*	51*	3	7	13	8
O=C(COC(=O)c1ccccc1NC(=O)c1ccco1)NC1CC1	1	3	-3	4	0	-4	nt
O=C(O)[C@@H]1[C@H]2C[C@H]3c4[nH]c5ccccc5c4CCN3C[C@@H]2CC[C@@H]1O	2	28*	0	8	6	17	24
CC(C)N(Cc1ccccc1)C(=O)CN1c2cccc3cccc(c23)S1(=O)=O	nt	11	nt	4	-2	10	nt
O=C(O)c1ccccc1Nc1ccc([N+](=O)[O-])cc1C(=O)O	0	43*	2	1	1	1	11
O=C(CN1CCN(S(=O)(=O)c2ccc(F)c(Cl)c2)CC1)N1CCNC1=O	0	-5	nt	2	0	3	nt
CC(=O)SCCC(=O)Nc1ccccc1	4	26*	-5	6	-3	1	14
Cc1cn2c(N)c(C=C3C=C(Cl)C(=O)C(Cl)=C3)c(=O)nc2s1	nt	35*	nt	nt	6	9	23
CN(C)C(=O)CSc1nc(-c2ccccc2)nc2c1CCCC2	5	5	-2	2	3	2	nt
CC(=O)N(/N=C1\Sc2ccccc2C1=O)c1cccc(C)c1	-5	42*	88*	-6	7	7	54*
CCCC[n+]1c2ccccc2cc2ccccc21	3	27*	-4	3	3	7	35*
COc1ccc(N2CS(=O)CC2=O)cc1 (configuration not stated)	1	43*	-2	1	0	3	5
CCCCn1c(N)c(N(CCC(C)C)C(=O)COC(=O)c2ccc([N+](=O)[O-])s2)c(=O)[nH]c1=O	nt	30*	nt	2	25	13	22
COc1cc(Cl)c(NC2=CC(=O)C(=O)c3ccccc32)c(OC)c1	5	35*	nt	6	13	15	29*
O=C(CSc1nnc(-c2ccccc2F)n1C1CC1)NCc1ccco1	-1	4	nt	4	-2	-1	nt
